Assay outcomes deposited in PubChem BioAssay by Buhrlage Lab, Dana-Farber Cancer Institute and Novartis Institutes for BioMedical Research (Cambridge, Mass).
USP30 block – blocks human USP30 ubiquitin-rhodamine cleavage; Q70CQ3; purified USP30, Ub-rhodamine cleavage fluorescence; inhibition, % at 25 µM; hit rate 5.3% among 47,000
USP28 block – inhibitors of human USP28 deubiquitinase. Q96RU2. purified USP28, Ub-rhodamine cleavage fluorescence, 30 min. inhibition, % at 25 µM. hit rate 3% among 47,000
USP17 inh – inhibitors of human USP17 deubiquitinase. purified USP17, Ub-rhodamine cleavage fluorescence, 3 h. hit rate 6.5% among 47,000. inhibition, % at 50 µM. A8MUK1. AID 1645855
Target sequence (A8MUK1 whole entry, looked up): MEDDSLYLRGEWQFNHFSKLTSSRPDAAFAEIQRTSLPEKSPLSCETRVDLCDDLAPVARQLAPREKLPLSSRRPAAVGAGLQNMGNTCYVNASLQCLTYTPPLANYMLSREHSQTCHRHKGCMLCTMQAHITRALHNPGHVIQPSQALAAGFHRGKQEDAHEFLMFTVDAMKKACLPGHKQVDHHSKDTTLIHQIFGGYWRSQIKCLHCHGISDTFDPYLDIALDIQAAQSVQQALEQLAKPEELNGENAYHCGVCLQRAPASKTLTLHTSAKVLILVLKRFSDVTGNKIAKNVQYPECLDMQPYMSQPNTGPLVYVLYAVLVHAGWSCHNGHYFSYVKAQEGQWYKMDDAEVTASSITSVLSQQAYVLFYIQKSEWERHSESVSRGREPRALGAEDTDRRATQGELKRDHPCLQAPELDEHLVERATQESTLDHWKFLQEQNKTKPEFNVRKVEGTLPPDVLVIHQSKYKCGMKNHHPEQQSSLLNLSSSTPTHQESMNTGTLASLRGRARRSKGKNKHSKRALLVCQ
USP8 block – human USP8 deubiquitinase inhibition; P40818; purified USP8, Ub-rhodamine cleavage fluorescence, 30 min; inhibition, % at 20 µM; hit rate 4.2% among 47,000
An asterisk follows results filed as active; nt = no result given. Shown are actives, neighbours in structure and some others; about 13% of the full set was active somewhere. No stated cut-off is given here; in the data, active means inhibition above about 30%; inactive means the rest.

SMILES	USP30 block	USP28 block	USP17 inh	USP8 block
COc1ccccc1NC(=O)Cn1cc(C(=O)c2ccc(C)cc2)c(=O)c2ccccc21	9.0	1.9	62.2*	-0.7
CSc1ccccc1NC(=O)CN1C(=O)NC2(CCC(C)CC2)C1=O (configuration not stated)	5.3	0.3	2.8	6.1
O=C(/C=C/c1ccc(F)cc1)N1CCC(Cc2ccccc2)CC1	51.4*	32.7*	35.9*	13.9
Cc1ccccc1CNC(=O)Cn1c(=O)n(-c2ccccc2)c2ncccc21	14.4	-10.0	47.4*	2.2
Cc1ccccc1-c1nc(Cn2ccnc2C)no1	14.4	32.4*	8.9	13.0
Cc1ccc(NC(=O)c2cc3ccccc3o2)nc1	-7.1	4.9	-2.1	-15.8
COc1ccc(Cc2nnc(NC(C)c3ccccc3)[nH]c2=O)cc1 (configuration not stated)	27.0	11.4	14.5	67.2*
COc1cccc(NC(=O)CC2Sc3ccccc3NC2=O)c1 (configuration not stated)	38.6*	17.0	31.8*	18.0
COc1ccc(CC(=O)NCC(=O)N2CCC3(CC2)NCCc2[nH]cnc23)cc1	-239.4	-43.3	-29.7	33.7*
COc1ccc(-n2nnc(C(=O)Nc3cccc(F)c3)c2C)cc1	27.0	17.8	48.1*	0.2
CC(OC(=O)CNS(=O)(=O)c1ccc2ccccc2c1)C(=O)Nc1ccc(Cl)cc1Cl (configuration not stated)	45.9*	21.2	nt	14.1
COc1ccc(CNC(=O)CCc2c(C)c3c(C)nn(-c4ccccc4)c3n(C)c2=O)cc1	8.5	5.4	9.3	-46.5
COc1ccc(CCNC(=O)N2C[C@H]3C[C@H]4[C@](C2)(CN(C)S4(=O)=O)O3)cc1	-3.6	-74.2	-31.6	-151.0
c1coc(-c2nc3ccccc3c3nnc(SCc4ccc5nonc5c4)n23)c1	-24.8	-13.3	2.4	7.2
O=C(Cn1nc(-c2ccco2)ccc1=O)Nc1cccc(Br)c1	28.9	12.4	36.7*	1.1
CC1CSc2ccc(S(=O)(=O)Nc3cccc(C(F)(F)F)c3)cc2NC1=O (configuration not stated)	15.3	11.2	9.0	9.0
O=C(CCCC1=NS(=O)(=O)c2ccccc2N1)Nc1ccc(Cl)c(Cl)c1	17.0	13.2	34.3*	-0.3
COCCCn1c(C(=O)NCCc2ccccc2)cc2c(=O)n3cccc(C)c3nc21	27.5	0.7	71.3*	-15.0
CNC(=O)[C@@H]1C[C@@H]2CN(C(=O)c3ccc(C)cc3)CCN2[C@@]12C(=O)Nc1ccccc12	2.0	1.2	1.5	0.3
CCOC(=O)c1ccc(NC(=O)CCS(=O)(=O)c2ccc3c(c2)SCC(=O)N3)cc1	-209.1	-6.0	-22.7	-23.4
Cc1cc2nc(N3CCOCC3)n(CC(=O)Nc3ccccc3)c(=O)c2n1C	-11.8	-4.8	17.5	0.9
O=C(CN(c1ccccc1)S(=O)(=O)c1ccccc1)Oc1ccc(F)cc1	22.5	11.5	6.9	3.9
Cc1ccccc1NC(=O)c1cc(-c2cccc([N+](=O)[O-])c2)oc1C	-8.1	-2.1	-29.5	-257.6
COc1ccc(OC)c(-c2cn3ccn(-c4ccc5c(c4)CCC5)c(=O)c3n2)c1	50.9*	21.5	nt	-0.9
COC(=O)c1ccc(NC(=O)/C=C/c2ccc(F)cc2)cc1	90.3*	95.6*	85.8*	96.0*
SMILES	USP30 block	USP28 block	USP17 inh	USP8 block
COc1ccc(Cc2nnc(Nc3cccc(C)c3)[nH]c2=O)cc1OC	25.0	1.9	7.1	-10.0
COc1ccc(Cn2c(=O)n(C)c3ncncc32)cc1F	4.7	1.3	8.7	5.0
CCCCCCCCCCCCCCCC(=O)NC(CCC(=O)O)C(=O)NC(CCCN)C(=O)NC1Cc2ccc(cc2)OC(=O)C(C(C)CC)NC(=O)C(Cc2ccc(O)cc2)NC(=O)C(CCC(N)=O)NC(=O)C2CCCN2C(=O)C(C(C)C)NC(=O)C(CCC(=O)O)NC(=O)C(C(C)O)NC1=O (configuration not stated)	-4.6	12.5	15.1	-17.4
CC(=O)Nc1cc(C(=O)NC2CCCC2)c2ccc(C)nc2c1	-56.8	1.6	6.5	33.6*
CC(C)c1cc(C(=O)NC2CC(C)(C)Cc3nc(N4CCCC4)ncc32)no1 (configuration not stated)	-54.2	-15.9	-20.7	-2.6
Cc1cc(C(=O)Nc2cc([N+](=O)[O-])cc3oc(-c4ccccc4)cc23)on1	-426.0	-105.7	-110.3	-80.4
O=C(COc1ccc(Cl)cc1)NCc1nnc(SCC(=O)N2CCc3ccccc32)o1	39.6*	2.6	24.2	21.7
O=C(/C=C/c1ccc(Br)cc1)N1CCc2ccccc2C1	-8.6	0.3	35.1*	28.0
CCCc1c(C(=O)O)c(O[C@H]2O[C@H](C)[C@@H](OC)[C@H](OC)[C@@H]2OC)cc2cc3c(c(O)c12)C(=O)c1c(O)cc(O[C@@H]2O[C@@H](C)[C@H](O[C@H]4O[C@H](C)[C@@H](OC)[C@H](OC)[C@@H]4O)[C@@H](OC)[C@H]2O)cc1C3=O	-315.5	-83.8	54.8*	-28.8
Cc1ccc(-n2ccnc2N2CCN(CC(=O)Nc3ccccc3C)CC2)cc1	-8.8	-7.0	-22.4	-12.8
Cc1ccc(-c2ncc(NC(=O)C3CCC3)cn2)cc1	3.9	24.9	1.2	33.3*
O=C(Nc1nc2c(s1)CN(C(=O)/C=C/c1ccco1)CC2)C1CCCO1 (configuration not stated)	-274.2	-34.8	-17.8	41.3*
COc1ccc(NC(=O)C(C)OC(=O)CNC(=O)c2ccc(Cl)cc2Cl)cc1 (configuration not stated)	23.8	1.1	-22.5	-0.1
Cc1ccc2c(c1)N(C(=O)Cn1cc(-c3nc(-c4cnccn4)no3)ccc1=O)CCO2	-14.3	-6.6	-9.7	-16.3
COc1ccc(NC(=O)C(Cc2ccccc2)NC(=O)C2CCCCC2)c(OC)c1 (configuration not stated)	18.3	12.9	20.3	17.4
COc1ccc(C(=O)Nc2ccccc2C(=O)NC(Cc2ccc(O)cc2)C(=O)NNC(=O)Cc2ccc(OC)c(OC)c2)cc1 (configuration not stated)	30.8*	24.3	31.3*	8.4
COc1ccc(S(=O)(=O)N(CC(=O)NCc2ccc3c(c2)OCO3)c2ccc(F)cc2)cc1OC	38.0*	20.5	33.9*	15.7
CCCCCn1c(=O)[nH]c2cc(C(=O)NCCCN3CCN(c4cccc(Cl)c4)CC3)ccc2c1=O	-5.0	-8.1	-1.6	24.9
COc1ccc2c(C)cc(SCC(=O)Nc3nsc(-c4ccc(C)cc4)n3)nc2c1	82.2*	54.9*	59.9*	-2.2
Cc1ccc(OCc2nc3ccccc3n2C(C)c2ccccc2)cc1 (configuration not stated)	34.1*	26.8	16.6	8.6
CCCCCn1c(=O)[nH]c2cc(C(=O)NCCN3CCC(Cc4ccccc4)CC3)ccc2c1=O	43.8*	14.1	21.3	15.2
CCOc1ccc(NC(=O)CSc2nnc(Cc3cccc4ccccc34)n2C)cc1	46.0*	66.9*	65.1*	-4.5
CC(=O)Nc1ccc([C@H]2OCC(=O)N(C3CCOCC3)[C@@H]2CO)cc1	50.5*	3.4	24.3	8.9
CCOc1ccc(CNc2nc3ccc(C)cc3n3cnnc23)cc1OC	-0.3	0.1	-0.4	-6.5
COc1cccc(-n2c(Cc3cc(=O)[nH]c(=O)[nH]3)nnc2SCC(=O)Nc2cc(C)ccc2C)c1	-4.2	-4.4	-6.1	3.2
Cn1cccc1-c1cc2n(n1)CCCN2C(=O)CCC(=O)NCc1ccco1	-359.8	-114.7	-127.6	-255.0
c1ccc2cc(Sc3ncnc4c3oc3ccccc34)ccc2c1	6.8	-0.2	5.0	10.9
O=C1CC(c2ccccc2)CC2=C1C(c1cccnc1)Nc1ccccc1N2 (configuration not stated)	-0.2	-14.2	-15.5	-10.5
Cc1ccc(Nc2nc3c(S(=O)(=O)c4ccccc4)nnn3c3ccccc23)c(C)c1	29.4	-3.1	23.5	69.9*
CCOC(=O)N1CCN(c2nc3c(c(=O)n(C)c(=O)n3C)n2CCSc2nnnn2-c2ccccc2)CC1	15.8	3.8	-0.1	6.9
